# In PubChem BioAssay:
# Inconclusive results are not listed. Activity calls are given as the source filed them.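 The calls were made as follows, unless noted: active = normalized viability below 100% at a tested concentration; inactive = the rest.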
# Columns and labels:
# [1] = growth inhibition of DIPG glioma cells, dose response, cell-based, SU-DIPG-XVII, MIPE5.0, CellTiter-Glo, qHTS (AID 1347060; cut-off not given, nearly all actives have AC50 up to about 26 µM); details: SU-DIPG-XVII viability, CellTiter-Glo ATP luminescence
# [2] = viability loss in pontine glioma line – cell-based, SU-DIPG-XXV, MIPE5.0, CellTiter-Glo, qHTS, dose response (AID 1347065; cut-off not given, nearly all actives have AC50 up to about 26 µM;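 also: cells exposed to compound for 48 hours before ATP readout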); details: CellTiter-Glo ATP luminescence
# [3] = SU-DIPG-XXV glioma cell viability, MIPE5.0 library, qHTS (AID 1347068; cut-off not given, nearly all actives have IC50 up to about 30 µM)
# [4] = sensitizers of A549 cells to miR-34 induction, primary screen, imaging, A549 dox-inducible miR-34, nuclei and caspase counts (AID 1347080;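 active = compounds whose cell count with miR-34 switched on is under 0.7 times the count with it off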); details: A549 miR-34 inducible, Hoechst nuclei count, 48 h
# [5] = survival rescue of mitochondrial mutant cells in low glucose, primary screen, MELAS cybrids, Rieske KO mouse fibroblasts, CellTiter-Glo (AID 1508586;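 active = mean z-score across replicates of 1.96 or higher in either the MELAS or the Rieske mutant cell line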;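 also: z relative to plate mean and SD of compound and empty wells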)
# [6] = ovarian cancer cell viability with rucaparib, profiling panel, oncology-focused library, rucaparib conditional (AID 1508598); details: patient-derived ovarian cancer cells, CellTiter-Glo viability, 144 h, stronger effect = lower value
# [7] = LFS_MB_P medulloblastoma growth inhibition, cell-based, chromothripsis tumors, cisplatin or BGB combos (AID 1671449; in the data active = inhibition above about 80%;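 also: cells exposed for 96 hours; 0% = vehicle DMSO and 100% = killing by high DMSO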); details: LFS_MB_P medulloblastoma cells
# [8] = HDN33 neuroblastoma growth inhibition, cell-based, chromothripsis tumors, cisplatin or BGB combos (AID 1671450; in the data active = inhibition above about 80%;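 also: cells exposed to compound for four days; 0% = vehicle DMSO and 100% = cell killing by high DMSO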); details: HDN33 neuroblastoma cells, stronger effect = higher value
# [9] = ICB984 medulloblastoma cell growth inhibition, synergistic combos for chromothripsis tumors, cisplatin or BGB combos (AID 1671451; call rule not given here;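 also: cells exposed for 96 hours before readout; 0% = vehicle DMSO and 100% = killing by high DMSO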); details: ICB984 medulloblastoma cells, drug combinations, stronger effect = higher value
# [10] = LFS_MB_1R medulloblastoma cell growth inhibition, synergistic combos for chromothripsis tumors, cisplatin or BGB combos (AID 1671452; in the data active = inhibition above about 80%;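 also: cells exposed for 96 hours before readout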); details: LFS_MB_1R medulloblastoma cells, stronger effect = higher value
# [11] = HTB85 osteosarcoma cell growth inhibition, synergistic combos for chromothripsis tumors, BGB or cisplatin IC20 combos (AID 1671453; in the data active = inhibition above about 80%;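 also: cells exposed for 96 hours before readout; 0% = vehicle DMSO and 100% = high DMSO killing control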); details: HTB85 osteosarcoma cells, drug combinations, stronger effect = higher value
# [12] = CRL2098 osteosarcoma cell growth inhibition, synergistic combos for chromothripsis tumors, BGB or cisplatin IC20 combos (AID 1671454; in the data active = inhibition above about 80%;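 also: cells exposed for 96 h before readout; 0% = vehicle DMSO and 100% = killing by high DMSO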); details: CRL2098 osteosarcoma cells, drug combinations, stronger effect = higher value
# [13] = HD-MB03 medulloblastoma cell growth inhibition, synergistic combos for chromothripsis tumors, BGB or cisplatin IC20 combos (AID 1671455; in the data active = inhibition above about 83%;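 also: 0% = vehicle DMSO and 100% = high DMSO as cytotoxic control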); details: HD-MB03 medulloblastoma cells, stronger effect = higher value
# [14] = UWB1.289 ovarian carcinoma cell growth inhibition, synergistic combos for chromothripsis tumors, BGB or cisplatin combos (AID 1671456; in the data active = inhibition above about 80%;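 also: cells exposed to compound for four days; 0% = vehicle DMSO and 100% = killing by high DMSO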); details: UWB1.289 ovarian carcinoma cells, stronger effect = higher value
# [15] = LFS_MB_2R medulloblastoma cell growth inhibition, synergistic combos for chromothripsis tumors, cisplatin combos (AID 1671457; in the data active = inhibition above about 80%;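 also: cells exposed to compound for four days before readout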); details: LFS_MB_2R medulloblastoma cells, stronger effect = higher value
# [16] = MDA-MB-436 breast carcinoma cell growth inhibition, synergistic combos for chromothripsis tumors, BGB or cisplatin combos (AID 1671458; call rule not given here;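 also: cells exposed for 96 hours; 0% = vehicle DMSO and 100% = killing by high DMSO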); details: MDA-MB-436 breast carcinoma growth inhibition, drug combinations, stronger effect = higher value
# [17] = UWB1.289_BRCA1 ovarian cancer growth, cell-based, BGB or cisplatin combinations (AID 1671459; in the data active = inhibition above about 80%); details: UWB1.289 BRCA1 ovarian carcinoma, drug combinations, stronger effect = higher value
# [18] = human astrocyte viability loss, single and combined drugs, cytotoxicity control for chromothriptic childhood tumor combination screen, cell-based, BGB or cisplatin IC20 combos (AID 1671460; in the data active = inhibition above about 80%;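 also: cells exposed to compounds for 96 hours before viability readout; 0% = vehicle and 100% = killing control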); details: Human astrocytes, drug combinations, stronger effect = higher value
# [19] = growth inhibition of BT084 medulloblastoma cells, cell-based, ICGC_MB145, cisplatin and BGB IC40 combos (AID 1671461; in the data active = inhibition above about 80%;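 also: cells exposed to drugs for 96 hours; 0% = vehicle DMSO and 100% = high DMSO full killing control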); details: drug combinations, stronger effect = higher value
# [20] = growth inhibition of RCMB18 medulloblastoma cells, cell-based, cisplatin and BGB IC40 combos (AID 1671462; in the data active = inhibition above about 80%;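 also: cells exposed to compound for four days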); details: stronger effect = higher value
# [21] = growth inhibition of CRL1545 osteosarcoma cells, cell-based, cisplatin and BGB IC20 combos (AID 1671464; in the data active = inhibition above about 80%;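 also: cells exposed to compound for 96 hours before readout; 0% = vehicle DMSO and 100% = high DMSO killing control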); details: stronger effect = higher value
# [22] = measured here: combination with BGB IC40, at 0.05 µM
# [23] = measured here: with BGB IC20 combination, at 0.5 µM
# [24] = measured here: with cisplatin IC20 combination, at 0.5 µM
# [25] = measured here: combination with cisplatin, at 0.5 µM
# [26] = measured here: combination with cisplatin, at 5 µM
structure (smiles),measurement,setting,value
COc1ccc(-n2c(SCCCN3C(=O)c4cccc5cccc(c45)C3=O)nnc2-c2ccncc2)cc1,outcome,[1],inactive
same,outcome,[2],inactive
same,outcome,[3],inactive
same,fold change,"[4]; stronger effect = lower value, cell number ratio, induced over uninduced",0.884 (inactive)
same,fold change,[4]; measured here: relative caspase fold change +Dox/-Dox,0.42
same,cell count,"[4]; measured here: total cells with miR-34 induction, stronger effect = lower value",6580
same,cell count,[4]; measured here: total cells without miR-34 induction,7440
same,z-score,"[5]; MELAS cybrid survival, CellTiter-Glo 48 h, stronger effect = higher value",-0.376 (inactive)
same,z-score,"[5]; Rieske KO mouse fibroblast survival, CellTiter-Glo 72 h",1.13
same,viability,"[6]; at 0.000305 µM, OCI-C5x cells, with rucaparib 10 µM, 100% = cells with rucaparib alone",118% (inactive)
same,viability,"[6]; at 0.000305 µM, OCI-C5x cells, without rucaparib",116% (inactive)
same,viability,"[6]; at 0.000305 µM, OCI-P5x cells, with rucaparib 20 µM, 100% = cells with rucaparib alone",101% (inactive)
same,viability,"[6]; at 0.000305 µM, OCI-P5x cells, without rucaparib",100% (inactive)
same,viability,"[6]; at 0.00122 µM, OCI-C5x cells, with rucaparib 10 µM, 100% = cells with rucaparib alone",120% (inactive)
same,viability,"[6]; at 0.00122 µM, OCI-C5x cells, without rucaparib",121% (inactive)
same,viability,"[6]; at 0.00122 µM, OCI-P5x cells, with rucaparib 20 µM, 100% = cells with rucaparib alone",101% (inactive)
same,viability,"[6]; at 0.00122 µM, OCI-P5x cells, without rucaparib",99.9% (active)
same,viability,"[6]; at 0.00488 µM, OCI-C5x cells, with rucaparib 10 µM, 100% = cells with rucaparib alone",117% (inactive)
same,viability,"[6]; at 0.00488 µM, OCI-C5x cells, without rucaparib",117% (inactive)
same,viability,"[6]; at 0.00488 µM, OCI-P5x cells, with rucaparib 20 µM, 100% = cells with rucaparib alone",94.7% (active)
same,viability,"[6]; at 0.00488 µM, OCI-P5x cells, without rucaparib",104% (inactive)
same,viability,"[6]; at 0.0195 µM, OCI-C5x cells, with rucaparib 10 µM, 100% = cells with rucaparib alone",125% (inactive)
same,viability,"[6]; at 0.0195 µM, OCI-C5x cells, without rucaparib",121% (inactive)
same,viability,"[6]; at 0.0195 µM, OCI-P5x cells, with rucaparib 20 µM, 100% = cells with rucaparib alone",102% (inactive)
same,viability,"[6]; at 0.0195 µM, OCI-P5x cells, without rucaparib",101% (inactive)
same,viability,"[6]; at 0.0781 µM, OCI-C5x cells, with rucaparib 10 µM, 100% = cells with rucaparib alone",125% (inactive)
same,viability,"[6]; at 0.0781 µM, OCI-C5x cells, without rucaparib",118% (inactive)
same,viability,"[6]; at 0.0781 µM, OCI-P5x cells, with rucaparib 20 µM, 100% = cells with rucaparib alone",95.3% (active)
same,viability,"[6]; at 0.0781 µM, OCI-P5x cells, without rucaparib",98.1% (active)
same,viability,"[6]; at 0.313 µM, OCI-C5x cells, with rucaparib 10 µM, 100% = cells with rucaparib alone",138% (inactive)
same,viability,"[6]; at 0.313 µM, OCI-C5x cells, without rucaparib",130% (inactive)
same,viability,"[6]; at 0.313 µM, OCI-P5x cells, with rucaparib 20 µM, 100% = cells with rucaparib alone",95.5% (active)
same,viability,"[6]; at 0.313 µM, OCI-P5x cells, without rucaparib",77.9% (active)
same,viability,"[6]; at 1.25 µM, OCI-C5x cells, with rucaparib 10 µM, 100% = cells with rucaparib alone",129% (inactive)
same,viability,"[6]; at 1.25 µM, OCI-C5x cells, without rucaparib",128% (inactive)
same,viability,"[6]; at 1.25 µM, OCI-P5x cells, with rucaparib 20 µM, 100% = cells with rucaparib alone",89.8% (active)
same,viability,"[6]; at 1.25 µM, OCI-P5x cells, without rucaparib",77.7% (active)
same,viability,"[6]; at 5 µM, OCI-C5x cells, with rucaparib 10 µM, 100% = cells with rucaparib alone",113% (inactive)
same,viability,"[6]; at 5 µM, OCI-C5x cells, without rucaparib",123% (inactive)
same,viability,"[6]; at 5 µM, OCI-P5x cells, with rucaparib 20 µM, 100% = cells with rucaparib alone",98.5% (active)
same,viability,"[6]; at 5 µM, OCI-P5x cells, without rucaparib",86.5% (active)
same,inhibition,"[7]; at 0.5 µM, stronger effect = higher value",9.82% (inactive)
same,inhibition,"[7]; measured here: combination with BGB IC20, at 0.005 µM",9.58%
same,inhibition,"[7]; measured here: combination with BGB IC40, at 0.005 µM",-35.2%
same,inhibition,[7]; [22],-11%
same,inhibition,"[7]; measured here: combination with cisplatin, at 0.5 µM, stronger effect = higher value",82.2%
same,inhibition,"[7]; measured here: combination with cisplatin, at 5 µM, stronger effect = higher value",-43.7%
same,inhibition,"[8]; BGB combo, at 5 µM",-3.81%
same,inhibition,[8]; at 0.5 µM,4% (inactive)
same,inhibition,"[8]; cisplatin combo, at 5 µM",14.9%
same,inhibition,[8]; [23],-3.11%
same,inhibition,[8]; [24],10.7%
same,inhibition,"[8]; single agent, at 5 µM",26.4%
same,inhibition,"[9]; BGB IC20 combo, at 0.005 µM",-14.7%
same,inhibition,"[9]; BGB IC40 combo, at 0.005 µM",-33.9%
same,inhibition,"[9]; BGB IC40 combo, at 0.05 µM",-28.6%
same,inhibition,[9]; at 0.5 µM,-17.9% (inactive)
same,inhibition,"[9]; cisplatin combo, at 0.05 µM",-33.7%
same,inhibition,"[9]; cisplatin combo, at 0.5 µM",-25.4%
same,inhibition,"[9]; cisplatin combo, at 5 µM",-32.6%
same,inhibition,"[9]; measured here: 5 uM single agent, at 5 µM",-15.5%
same,inhibition,[10]; at 0.5 µM,-13.2% (inactive)
same,inhibition,[10]; [22],-35.9%
same,inhibition,[10]; [25],-19.9%
same,inhibition,[10]; [26],-31.3%
same,inhibition,[11]; at 0.5 µM,-0.55% (inactive)
same,inhibition,"[11]; measured here: with BGB IC20, at 0.5 µM",6.74%
same,inhibition,"[11]; measured here: with BGB IC20, at 5 µM",0.541%
same,inhibition,"[11]; measured here: with cisplatin IC20, at 0.5 µM",-17.9%
same,inhibition,"[11]; measured here: with cisplatin IC20, at 5 µM",-0.549%
same,inhibition,"[11]; single agent, at 5 µM",19.7%
same,inhibition,[12]; at 0.5 µM,-27.6% (inactive)
same,inhibition,"[12]; measured here: combination with BGB at IC20, at 0.5 µM",-23.3%
same,inhibition,"[12]; measured here: combination with cisplatin at IC20, at 0.5 µM",-22.2%
same,inhibition,[13]; at 0.5 µM,-0.19% (inactive)
same,inhibition,"[13]; measured here: combo with BGB at IC20, at 0.5 µM",-1.2%
same,inhibition,"[13]; measured here: combo with cisplatin at IC20, at 0.5 µM",6.56%
same,inhibition,[14]; at 0.5 µM,1.01% (inactive)
same,inhibition,"[14]; measured here: inhibition with BGB combination, at 0.05 µM",-4.64%
same,inhibition,"[14]; measured here: inhibition with cisplatin combination, at 0.05 µM",-4.19%
same,inhibition,[15]; at 0.5 µM,-15% (inactive)
same,inhibition,[15]; [25],-8.95%
same,inhibition,[15]; [26],-20.5%
same,inhibition,[16]; at 0.5 µM,-5.31% (inactive)
same,inhibition,"[16]; measured here: BGB combination, at 0.5 µM",-12%
same,inhibition,"[16]; measured here: BGB combination, at 5 µM",-10.9%
same,inhibition,"[16]; measured here: cisplatin combination, at 0.5 µM",-2.01%
same,inhibition,"[16]; measured here: cisplatin combination, at 5 µM",-2.78%
same,inhibition,"[17]; BGB combination, concentration series, at 5 µM",7.08%
same,inhibition,[17]; at 0.5 µM,1.18% (inactive)
same,inhibition,"[17]; cisplatin combination, concentration series, at 5 µM",13.2%
same,inhibition,[18]; at 0.5 µM,16% (inactive)
same,inhibition,"[18]; measured here: combo with BGB IC20, at 0.5 µM",24.6%
same,inhibition,"[18]; measured here: combo with cisplatin IC20, at 0.5 µM",15.9%
same,inhibition,[19]; at 0.5 µM,3.66% (inactive)
same,inhibition,"[19]; cisplatin combination, at 0.5 µM",8.14%
same,inhibition,"[19]; cisplatin combination, at 5 µM",-2.96%
same,inhibition,"[19]; measured here: BGB IC40 combination 0.05 uM, at 0.05 µM",15.7%
same,inhibition,"[19]; single agent, at 5 µM",-22%
same,inhibition,[20]; at 0.5 µM,-7.05% (inactive)
same,inhibition,"[20]; cisplatin combo, at 5 µM",17.7%
same,inhibition,"[20]; measured here: BGB IC40 combination, at 0.05 µM",-27.1%
same,inhibition,[20]; [25],26.9%
same,inhibition,"[20]; single agent, at 5 µM",-22.4%
same,inhibition,[21]; at 0.5 µM,-5.28% (inactive)
same,inhibition,[21]; [23],-6.44%
same,inhibition,[21]; [24],-4.7%
same,inhibition,"[21]; single agent, at 0.05 µM",-13.5%
same,inhibition,"[21]; single agent, at 5 µM",7.92%
